Drawing on PubChem BioAssay (NCATS), this text covers Potency for 40 compounds.

Calls of active or inactive are those of the source. Where a call stands in place of a potency, no number is given. The call rests on the fitted dose curve; in most records, active means well fitted inhibition curve with a large enough effect; inconclusive means small, poorly fitted or top-dose-only effect; inactive means flat fitted curve, though single readings scatter.
Potency means the concentration at half of the fitted maximal effect.

Chain of DNA polymerase III PolC-type (Bacillus subtilis (strain 168)) (P13267 whole entry, looked up): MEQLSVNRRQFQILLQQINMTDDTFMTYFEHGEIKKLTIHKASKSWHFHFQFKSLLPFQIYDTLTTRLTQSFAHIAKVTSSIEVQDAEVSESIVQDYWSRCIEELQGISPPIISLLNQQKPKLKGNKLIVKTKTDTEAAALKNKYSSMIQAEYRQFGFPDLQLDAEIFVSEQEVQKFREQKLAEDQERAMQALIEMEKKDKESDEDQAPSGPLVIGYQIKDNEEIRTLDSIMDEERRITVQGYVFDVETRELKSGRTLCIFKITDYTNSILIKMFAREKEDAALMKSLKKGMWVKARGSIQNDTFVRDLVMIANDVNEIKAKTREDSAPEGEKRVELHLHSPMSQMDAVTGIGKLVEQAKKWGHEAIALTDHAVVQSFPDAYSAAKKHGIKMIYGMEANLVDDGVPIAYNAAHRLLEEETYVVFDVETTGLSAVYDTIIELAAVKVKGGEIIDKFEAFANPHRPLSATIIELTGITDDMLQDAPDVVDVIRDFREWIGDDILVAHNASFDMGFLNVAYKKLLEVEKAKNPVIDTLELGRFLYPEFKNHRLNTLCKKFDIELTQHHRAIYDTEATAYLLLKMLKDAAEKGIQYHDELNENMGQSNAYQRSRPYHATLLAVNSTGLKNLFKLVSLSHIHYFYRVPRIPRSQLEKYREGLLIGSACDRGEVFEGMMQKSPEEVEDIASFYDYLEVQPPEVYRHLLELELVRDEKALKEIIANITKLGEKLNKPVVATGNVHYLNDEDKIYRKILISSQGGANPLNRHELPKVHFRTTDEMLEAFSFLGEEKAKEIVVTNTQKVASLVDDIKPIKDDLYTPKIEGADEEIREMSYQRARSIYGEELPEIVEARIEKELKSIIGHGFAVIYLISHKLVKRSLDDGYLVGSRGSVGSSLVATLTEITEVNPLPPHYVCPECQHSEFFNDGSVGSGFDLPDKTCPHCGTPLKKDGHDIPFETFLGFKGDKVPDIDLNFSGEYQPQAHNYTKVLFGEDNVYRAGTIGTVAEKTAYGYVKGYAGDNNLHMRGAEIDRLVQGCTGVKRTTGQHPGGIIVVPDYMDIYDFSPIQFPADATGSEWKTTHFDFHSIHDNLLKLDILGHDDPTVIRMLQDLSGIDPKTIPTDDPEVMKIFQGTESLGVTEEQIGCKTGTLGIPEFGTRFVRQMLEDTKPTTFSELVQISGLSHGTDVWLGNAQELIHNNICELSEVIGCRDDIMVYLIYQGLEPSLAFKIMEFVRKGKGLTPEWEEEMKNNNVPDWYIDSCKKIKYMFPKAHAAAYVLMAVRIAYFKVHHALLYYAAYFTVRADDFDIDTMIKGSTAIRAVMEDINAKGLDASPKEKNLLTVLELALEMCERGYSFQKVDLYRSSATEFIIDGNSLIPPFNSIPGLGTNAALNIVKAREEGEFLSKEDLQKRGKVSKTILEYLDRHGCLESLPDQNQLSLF

The assay concerns the target DNA polymerase III PolC-type (Bacillus subtilis (strain 168)) (UniProt P13267). The assay is described as follows: qHTS Validation Assay for the Inhibitors of DNA Replication in Gram-Positive Bacteria (AID 485295). As to conditions: Gram-positive bacterial DNA replication assay; series mostly up to 57.1 µM. On the procedure:
B Subtilis DNA polymerase III holoenzyme complex was assayed for DNA production by fluorescent detection of the double-stranded DNA product with PicoGreen dye. The holoenzyme complex was reconstituted from the following purified protein components: DNA Polymerase III, beta subunit processivity factor, SSB single-stranded DNA binding protein, and Primase. Single-stranded, circular M13Gori was used as a substrate with dNTPs and NTPs also supplied to the substrate reagent. Compounds from the NCGC collection were incubated with the holoenzyme mixture for […] at room temperature to allow binding to occur, and then the reaction was started by the addition of substrate. After 30 min incubation at room temperature, PicoGreen solution containing EDTA was added to stop the reaction and to visualize the double-stranded DNA produced. Reaction progress was measured in a ViewLux CCD imager in fluorescence intensity mode by using 480 nm excitation and 540 nm emission filter set.
1. Thaw screening compounds.
2. Label assay plates. Prepare pipette tips, reagent reservoirs, buffers and controls.
1. Thaw Enzymes, DNA template, Nucleotides and PicoGreen dye concentrate. Thawed enzymes are stable on ice for ~1
week. Other thawed components are stable indefinitely.
2. Prepare sufficient quantities of Enzyme, Substrate and PicoGreen Quench mixes (according to Table II). For the number of
compound plates being screened.
3. Ensure that the tip wash station reservoirs have clean water and turn on recirculating chiller so that the chilled deck position
1. Load 2 uL of EDTA controls (250 mM, Background, 100 % inhibition) and 2 uL of DMSO controls (Negative control, 0%
inhibition) in the screening plates (flat-bottomed black 384-well polypropylene, Greiner Bio-one).
2. Place Enzyme mix reservoir on the chiller position of the liquid handler deck. Make sure that chiller will maintain
temperature of Enzyme mix at 4degC. Substrate mix and PicoGreen Quench can be stored at room temp.
3. Program liquid handling robotics to dispense 18 uL of Enzyme mix into assay plates. Wash tips.
4. Aspirate and dispense 2 uL of compound from compound plates, mix and Incubate at room temperature for 10 minutes.
5. Aspirate 5 ul of Substrate mix, dispense into assay plates and mix by pipetting. Wash tips.
6. Incubate at room temperature (21 +/- 1 deg C) for 20 minutes.
7. Quench reactions by addition of 25 uL PicoGreen Quench mix and mix by pipetting (using HTS robotics or bulk reagent
dispenser such as a Multidrop or uFill). Keep plates in the dark or stacked until ready to read fluorescence.
8. Read fluorescence intensity of plates on plate reader using "Fluorescein (Ex 485 nm/ Em 535 nm, 0.1s)" setting.
(qHTS replaces the single test concentration by a dilution series.)
With `c1ccc2cc(CC3=NCCN3)ccc2c1`, the Potency entry was “inactive”.

In the case of `CN1CCc2cccc(Cl)c2CC1`, the Potency entry was “inactive”.

As for `Ic1ccccc1CNC1C2CCN(CC2)C1C(c1ccccc1)c1ccccc1` (stereo not given), the Potency entry was “inactive”.

In the case of `C[C@@H]1O[C@@H](O[C@H]2C[C@@H](O)[C@]3(CO)[C@@H]4C(CC[C@]3(O)C2)[C@@]2(O)CC[C@H]([C@@H]3COC(=O)C3)[C@@]2(C)C[C@H]4O)[C@H](O)[C@H](O)[C@H]1O` (stereo not given in full), the Potency result is “inactive”.

Consider `c1ccc2c(c1)[I+]c1ccccc1-2`, for which the Potency result was “inactive”.

Consider `Clc1ccc(N2CC3CCC(C2)N3)nn1`, for which the Potency entry is “inactive”.

Take `C[C@H](N)CN1CCc2ccc(Br)cc21`: the Potency result is “inactive”.

On to `CCn1cnc2c(Nc3cccc(Cl)c3)nc(N[C@@H]3CCCC[C@@H]3N)nc21`, for which the Potency entry is “inactive”.

For the compound `C[N+](C)(C)CC#CCOC(=O)Nc1cccc(Cl)c1`, the Potency result is “inactive”.

In the case of `CN(N=O)c1ccc(O)c(O)c1`, the Potency is 23.8 µM (active).

As for `CCCN(CCC)C1CCc2cccc(O)c2C1` (stereo not given), the Potency result was “inactive”.

As to `N#C/C(=C/c1ccc(O)c(O)c1)C(N)=S`, the Potency entry is “inactive”.

On to `CC(C)(C)c1cc(C=C(C#N)C#N)cc(C(C)(C)C)c1O`, for which the Potency entry was “inactive”.

On to `NNC(=O)c1ccc(O)cc1`, for which the Potency result was “inactive”.

Consider `CCCC[N+]1(C)C2CC(OC(=O)[C@H](CO)c3ccccc3)CC1C1OC12` (stereo not given in full), for which the Potency result was “inactive”.

As to `C[C@H](N)Cc1cccc(C(F)(F)F)c1`, the Potency result is “inactive”.

Take `CC(C)(C)c1o[nH]c(=O)c1CC(N)C(=O)O` (stereo not given): the Potency entry was “inactive”.

In the case of `NCC(O)c1cc(O)c(O)cc1F` (stereo not given), the Potency entry is “inactive”.

`C[N+](C)(C)CC#CCN1CCCC1=O`: the Potency entry is “inactive”.

In the case of `COc1ccc(CNC(=O)/C=C/c2ccc3[nH]cc(CCN(C)C)c3c2)cc1`, the Potency entry is “inactive”.

For the compound `Oc1ccc2c3c1O[C@H]1c4[nH]c5ccccc5c4C[C@@]4(O)C(C2)N(CC2CC2)CCC314` (stereo not given in full), the Potency entry was “inactive”.

`O=S1(=O)N(CCN2CC=C(c3c[nH]c4cc(F)ccc34)CC2)c2cccc3c2N1CCC3`: the Potency entry is “inactive”.

For the compound `OC1CCCCC1N1CCC(c2ccccc2)CC1` (stereo not given), the Potency entry was “inactive”.

As for `COc1ccc2c(c1)[C@@]13CCCC[C@H]1[C@@H](C2)NCC3`, the Potency entry was “inactive”.

For the compound `CP(=O)(O)C1=CCNCC1`, the Potency entry is “inactive”.

As for `C[N+]1(C)CCN(c2ccccc2)CC1`, the Potency entry is “inactive”.

As to `CC12NC(Cc3ccccc31)c1ccccc12` (stereo not given), the Potency result was “inactive”.

Turning to `CC(=O)OCC1=C(C(=O)O)N2C(=O)[C@@H](NC(=O)CCC[C@@H](N)C(=O)O)[C@H]2SC1`, the Potency entry was “inactive”.

Consider `C=CCN1CC[C@]23c4c5ccc(O)c4O[C@@H]2/C(=N/N=C2\CC[C@@]4(O)C6Cc7ccc(O)c8c7[C@@]4(CCN6CC=C)[C@@H]2O8)CC[C@@]3(O)C1C5`, for which the Potency entry was “inactive”.

As to `C/C(O)=C(\C#N)C(=O)Nc1cc(Br)ccc1Br`, the Potency result was “inactive”.

`C[N+]1(C)CCc2cc3c(cc2[C@H]1[C@@H]1OC(=O)c2c1ccc1c2OCO1)OCO3`: the Potency result is “inactive”.

Take `CCCN1CC[C@@H]2c3cc(O)ccc3CC[C@@H]21`: the Potency result was “inactive”.

For the compound `NNC(N)=O`, the Potency result was “inactive”.

As to `CC(Cc1ccc(OCC(=O)O)cc1)NCC(O)c1cccc(Cl)c1` (stereo not given), the Potency result was “inactive”.

For `NC(N)=NOCC[C@H](N)C(=O)O`, the Potency entry was “inactive”.

As for `O=C(O)c1cc[c]([Hg][Cl])cc1`, the Potency was 4.74 µM (active).

As for `CC(N)Cc1c[nH]c2ccc(O)cc12` (stereo not given), the Potency entry was “inactive”.

As to `CCCN1CCc2cccc3c2[C@H]1Cc1ccc(O)c(O)c1-3`, the Potency result is “inactive”.

For the compound `CC(N)c1cccc(Cl)c1Cl` (stereo not given), the Potency entry was “inactive”.

Take `N#CCCN`: the Potency entry is “inactive”.
